The values that follow come from PubChem BioAssay AID588511 (Johns Hopkins Ion Channel Center, 2011).

Molecules are shown by their SMILES. Among all 310,000 compounds or so, about 3,600 (1.2%) were called active.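 How the source made its calls: active means ratio plate-corrected score three or more library SD toward inhibition, starting fluorescence score within five deviations; inactive means the rest.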 The entries come from a sample that favours actives as a whole.

Chain of Anoctamin-1 (Mus musculus) (Q8BHY3 whole entry, looked up): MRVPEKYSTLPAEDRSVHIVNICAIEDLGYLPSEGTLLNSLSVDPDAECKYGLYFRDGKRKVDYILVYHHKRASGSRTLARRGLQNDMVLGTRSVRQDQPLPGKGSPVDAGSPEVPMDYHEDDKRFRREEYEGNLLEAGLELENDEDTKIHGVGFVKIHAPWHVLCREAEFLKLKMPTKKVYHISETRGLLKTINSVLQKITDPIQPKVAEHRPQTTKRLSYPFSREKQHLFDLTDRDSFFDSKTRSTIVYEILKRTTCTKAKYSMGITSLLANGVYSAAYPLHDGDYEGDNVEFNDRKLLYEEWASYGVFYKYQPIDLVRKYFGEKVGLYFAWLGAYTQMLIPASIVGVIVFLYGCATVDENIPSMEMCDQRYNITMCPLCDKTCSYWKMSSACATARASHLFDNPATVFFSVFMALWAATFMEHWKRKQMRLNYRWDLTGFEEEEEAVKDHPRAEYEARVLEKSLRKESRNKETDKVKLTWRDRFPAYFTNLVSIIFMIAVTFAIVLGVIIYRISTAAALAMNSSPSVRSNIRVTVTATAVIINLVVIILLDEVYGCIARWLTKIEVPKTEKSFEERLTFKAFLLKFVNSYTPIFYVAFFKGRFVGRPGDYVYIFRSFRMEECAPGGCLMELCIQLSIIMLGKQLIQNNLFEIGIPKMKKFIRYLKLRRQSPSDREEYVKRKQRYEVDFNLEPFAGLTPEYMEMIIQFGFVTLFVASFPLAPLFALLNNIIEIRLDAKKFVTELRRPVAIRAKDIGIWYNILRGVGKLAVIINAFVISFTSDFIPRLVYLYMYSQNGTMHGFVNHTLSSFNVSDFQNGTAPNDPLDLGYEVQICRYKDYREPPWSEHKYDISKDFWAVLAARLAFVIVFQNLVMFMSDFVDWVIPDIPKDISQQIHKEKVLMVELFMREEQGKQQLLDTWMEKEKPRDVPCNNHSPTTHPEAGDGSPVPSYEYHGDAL

This test has as its target Anoctamin-1 (Mus musculus) (UniProt Q8BHY3). Put plainly: TMEM16A chloride channel inhibitors, primary screen, cell-based, HTS (AID 588511).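 On normalized B-score (activity score, 25-100; higher = stronger inhibition): score derived from kinetic fluorescence span divided by baseline fluorescence per well.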 Conditions: HEK293 TMEM16A/YFP iodide influx fluorescence, ionomycin; at 10 µM.
Regarding `Cc1cc(-c2ccc(C)c(S(=O)(=O)NC(C)Cc3ccco3)c2)on1` (configuration not stated), the normalized B-score (activity score, 25-100; higher = stronger inhibition) result was “inactive”.

Regarding `COC(=O)c1ccc(COC(=O)C2CCN(S(=O)(=O)c3c(Cl)cccc3Cl)CC2)o1`, the normalized B-score (activity score, 25-100; higher = stronger inhibition) entry was “inactive”. Take `CN(Cc1cccnc1)C(=O)c1cc(COc2ccc3ncccc3c2)on1`: the normalized B-score (activity score, 25-100; higher = stronger inhibition) was 100 (active).

`CC(=O)Nc1ccc(S(=O)(=O)Nc2cc(C)cn(Cc3ccc(C)cc3)c2=O)cc1`: the normalized B-score (activity score, 25-100; higher = stronger inhibition) entry was “inactive”. Regarding `CC(C)Oc1ccc(/C=C(\NC(=O)/C=C/c2ccco2)C(=O)NCCc2nc3ccccc3[nH]2)cc1`, the normalized B-score (activity score, 25-100; higher = stronger inhibition) entry is “inactive”. Regarding `CC1CCN(C(=O)c2cccc(S(=O)(=O)N3CCCc4ccccc43)c2)CC1`, the normalized B-score (activity score, 25-100; higher = stronger inhibition) entry was “inactive”.

On to `CCCCCCCCCCOC(=O)Cn1c(COc2cccc(OC)c2)[n+](C)c2ccccc21`, for which the normalized B-score (activity score, 25-100; higher = stronger inhibition) entry was “inactive”.

In the case of `CC1CCCCC1NC(=O)c1cc(=O)[nH]c2ccccc12` (configuration not stated), the normalized B-score (activity score, 25-100; higher = stronger inhibition) result was “inactive”. As for `CCOC(=O)c1cccc(NC(=O)CCOc2ccccc2)c1`, the normalized B-score (activity score, 25-100; higher = stronger inhibition) result is “inactive”.

With `Cc1ccc(NC(=O)C(C)c2cccc(C(=O)c3ccccc3)c2)cc1` (configuration not stated), the normalized B-score (activity score, 25-100; higher = stronger inhibition) was 100 (active). Take `Cc1ccc(Nc2cc(=O)n(C3CCCCC3)c(=O)[nH]2)cc1C`: the normalized B-score (activity score, 25-100; higher = stronger inhibition) entry is “inactive”. In the case of `O=S(=O)(Nc1ccccc1Br)c1cccs1`, the normalized B-score (activity score, 25-100; higher = stronger inhibition) entry was “inactive”. For `Cc1ccc(C(=O)NNC(=O)C(C)Oc2ccc3ccccc3c2)o1` (configuration not stated), the normalized B-score (activity score, 25-100; higher = stronger inhibition) entry was “inactive”. Take `Fc1ccc(CSc2nnc(-c3cc4c(s3)-c3ccccc3CC4)o2)cc1`: the normalized B-score (activity score, 25-100; higher = stronger inhibition) is 100 (active). Turning to `CC(C)NS(=O)(=O)c1ccc(NC(=O)C2CCCCC2)cc1`, the normalized B-score (activity score, 25-100; higher = stronger inhibition) result was “inactive”. For the molecule `Cc1noc(C)c1CSc1nc2cc(S(=O)(=O)N3CCOCC3)ccc2o1`, the normalized B-score (activity score, 25-100; higher = stronger inhibition) entry was “inactive”. For `COC(=O)Cc1ccc(N(Cc2ccccc2F)S(=O)(=O)c2ccc(Br)cc2)cc1`, the normalized B-score (activity score, 25-100; higher = stronger inhibition) result is “inactive”. Regarding `COc1ccc(OC)c2sc(NC(=O)C3COc4ccccc4O3)nc12` (configuration not stated), the normalized B-score (activity score, 25-100; higher = stronger inhibition) entry was “inactive”. With `CCOC(=O)C1CCN(C(=O)C2CCCN(S(=O)(=O)c3ccc(OC)c(Cl)c3)C2)CC1` (configuration not stated), the normalized B-score (activity score, 25-100; higher = stronger inhibition) result is “inactive”. Consider `CCCOc1ccc(C2=CSC3=NCCN23)cc1Cl`, for which the normalized B-score (activity score, 25-100; higher = stronger inhibition) entry is “inactive”. As for `O=C(NNS(=O)(=O)c1ccccc1C(F)(F)F)c1cc2ncc(C(F)(F)F)cc2s1`, the normalized B-score (activity score, 25-100; higher = stronger inhibition) entry is “inactive”.

`CCOC(=O)N1CCN(Cc2nc3cc(NC(C)=O)ccc3n2C)CC1`: the normalized B-score (activity score, 25-100; higher = stronger inhibition) result was “inactive”. For `Cc1[nH]n(-c2ccccc2)c(=O)c1/C=N/NC(=O)c1ccoc1C` the value was “inactive”; for `C#CCOCCOCCOCCNc1nc(N2CCN(C(=O)CCCCCCCCCCNC(=O)[C@H]([C@@H](C)CC)n3cc(CCCCN=C(N)N)nn3)CC2)nc(N2CCN(C(=O)CCCCCCCCCCNC(=O)[C@H](CO)n3cc(CCCSC)nn3)CC2)n1`, “inactive”. As to `CCN(CC)C(=O)CSC(Nc1cccc(F)c1)=C(C#N)C#N`, the normalized B-score (activity score, 25-100; higher = stronger inhibition) entry is “inactive”. On to `O=C(NCCc1ccc(Cl)cc1)c1cccc(N2CCCC2=O)c1`, for which the normalized B-score (activity score, 25-100; higher = stronger inhibition) entry was “inactive”.

On to `COc1ccc2[nH]cc(/C=C(/C#N)S(=O)(=O)c3ccccc3)c2c1`, for which the normalized B-score (activity score, 25-100; higher = stronger inhibition) was 100 (active).

`COc1cc(Cl)c(C)cc1NC(=O)CN1CCCCCC1`: the normalized B-score (activity score, 25-100; higher = stronger inhibition) entry was “inactive”. `CC(=O)c1c(C)[nH]c(C(=O)COC(=O)CCOc2ccc(C)cc2)c1C`: the normalized B-score (activity score, 25-100; higher = stronger inhibition) result is “inactive”. With `CCC(=O)NC(Nc1nc2ccc(C)cc2s1)(C(=O)OC)C(F)(F)F` (configuration not stated), the normalized B-score (activity score, 25-100; higher = stronger inhibition) result was “inactive”. For `Cc1c(C(=O)NC(=S)NCc2cccnc2)oc2ccccc12` the value was “inactive”; for `Cc1ccc(N)cc1-n1c(C)ccc1C`, 100 (active). As to `CC(C)OCCCNc1ncnc2c1[nH]c1ccc(F)cc12`, the normalized B-score (activity score, 25-100; higher = stronger inhibition) was 100 (active).

Consider `Cc1ccc(C(=O)N/C(=C\c2cn(C)c3ccccc23)C(=O)N2CCN(C)CC2)cc1`, for which the normalized B-score (activity score, 25-100; higher = stronger inhibition) entry was “inactive”. For `CCSc1nsc(NC(=O)Nc2ccccc2OC)n1` the value was “inactive”. For `O=C(N[C@@H](Cc1ccccc1)C(=O)OCc1ccccc1)c1nc[nH]c1C(=O)N[C@@H](Cc1ccccc1)C(=O)OCc1ccccc1` the value was “inactive”. For the molecule `O=C(CCCN1C(=O)c2cccc3cccc(c23)C1=O)N1CCN(Cc2ccc3c(c2)OCO3)CC1`, the normalized B-score (activity score, 25-100; higher = stronger inhibition) is 100 (active). Take `Cc1cc(C)c(-c2c(O)c3ccccc3n(C)c2=O)c(C)c1`: the normalized B-score (activity score, 25-100; higher = stronger inhibition) result is “inactive”. With `COc1ccccc1-n1cnc2cc(NS(=O)(=O)c3ccccc3)ccc21`, the normalized B-score (activity score, 25-100; higher = stronger inhibition) result was “inactive”. For `Cc1csc(=Nc2ccccc2)n1CCO`, the normalized B-score (activity score, 25-100; higher = stronger inhibition) entry is “inactive”. On to `O=S(=O)(ON(c1ccccc1)S(=O)(=O)c1ccccc1)c1ccccc1`, for which the normalized B-score (activity score, 25-100; higher = stronger inhibition) entry is “inactive”. As for `CCCOc1ccc(Cc2c(Cl)nc(SC)nc2NC)cc1`, the normalized B-score (activity score, 25-100; higher = stronger inhibition) is 100 (active). Regarding `COCCn1c(=O)[nH]c(=O)c2cc(C(=O)c3cc(OC)ccc3O)cnc21`, the normalized B-score (activity score, 25-100; higher = stronger inhibition) entry is “inactive”. Consider `Cc1ccccc1NC(=O)C(C)c1ccc(-c2ccccc2)c(F)c1` (configuration not stated), for which the normalized B-score (activity score, 25-100; higher = stronger inhibition) was 100 (active). For `Cc1ccc(S(=O)(=O)NCc2csc(C)n2)c(C)c1` the value was “inactive”; for `Cn1cnc(C(F)(F)F)c1-c1ccc([N+](=O)[O-])cc1`, “inactive”; for `O=C(N/N=C/c1cc(Cl)cc([N+](=O)[O-])c1O)C(O)(c1ccccc1)c1ccccc1`, 100 (active).

With `O=C(CCc1ccccc1)Nc1ncc([N+](=O)[O-])s1`, the normalized B-score (activity score, 25-100; higher = stronger inhibition) entry is “inactive”. For `CCc1cc2c(N3CCN(c4nnc(CC)s4)CC3)ncnc2s1` the value was 100 (active); for `COc1ccc(CCNC(=O)C2CCCN(Cc3nc(-c4cccc(Cl)c4)oc3C)C2)cc1OC` (configuration not stated), 100 (active). For `CN(c1ccc(C(=O)N2CCc3ccccc3C2)cc1)S(C)(=O)=O` the value was “inactive”; for `O=C(CCN1C(=O)C2CCCCC2C1=O)Nc1ccc(OC(F)F)cc1` (configuration not stated), “inactive”. Take `Cc1cccc2c1cnn2C(=O)CCC(=O)NC1CCCCC1`: the normalized B-score (activity score, 25-100; higher = stronger inhibition) entry is “inactive”.

Regarding `Cc1ccc(N2CC(C(=O)N3CCC4(CC3)CC(=O)c3ccccc3O4)CC2=O)cc1C` (configuration not stated), the normalized B-score (activity score, 25-100; higher = stronger inhibition) result is “inactive”. On to `COC(C[C@@H](O)C[C@@H](O)[C@H](C)OCc1ccccc1)OC`, for which the normalized B-score (activity score, 25-100; higher = stronger inhibition) entry is “inactive”. For `O=C(NCCc1ccccc1)c1ccc2c(c1)N(Cc1ccccc1)CCS2` the value was “inactive”; for `COc1cccc(NC(=O)CCc2nnc3ccc(N4CCC(C)CC4)nn23)c1`, “inactive”.

As to `CSCCC(C(=O)NC1=NCCS1)N1C(=O)c2ccccc2C1=O` (configuration not stated), the normalized B-score (activity score, 25-100; higher = stronger inhibition) entry was “inactive”. For `O=C1CC(C(F)(F)C(F)(F)C(F)(F)C(F)(F)F)=Nc2ccccc2N1` the value was “inactive”; for `O=C(NCCS(=O)(=O)c1ccc(Br)cc1)c1ccccc1Cl`, “inactive”. For `Cn1cncc1COC(=O)c1ccc(Cl)cc1`, the normalized B-score (activity score, 25-100; higher = stronger inhibition) entry was “inactive”. On to `CC(C(=O)NC1CCS(=O)(=O)C1)N1C(=O)/C(=C/c2ccc(Cl)cc2)SC1=S` (configuration not stated), for which the normalized B-score (activity score, 25-100; higher = stronger inhibition) entry is “inactive”. Take `CCCNC(=O)c1onc(CSc2ccc(F)cc2)c1C(=O)NC(C)C`: the normalized B-score (activity score, 25-100; higher = stronger inhibition) entry was “inactive”. `c1ccc(-c2nnc(SCc3nc4ccccc4[nH]3)o2)cc1`: the normalized B-score (activity score, 25-100; higher = stronger inhibition) was 25 (active). For the molecule `Nc1nnc(SCC(=O)OCc2ccc(Cl)c(Cl)c2)s1`, the normalized B-score (activity score, 25-100; higher = stronger inhibition) entry is “inactive”. For `Cc1cc(C)c(NC(=O)CN2CCCCCC2)c(C)c1` the value was “inactive”. Consider `CC(NC(=O)CN1CCN(Cc2ccc(Cl)cc2)C1=O)c1ccc2c(c1)OCCO2` (configuration not stated), for which the normalized B-score (activity score, 25-100; higher = stronger inhibition) entry is “inactive”.
